PNC inhibitor: inhibitors of perinucleolar compartment assembly; PC3M PTB-GFP, PNC prevalence imaging, 16 h; hits give low values; activity change (PNC), negative = inhibition, % at 10 µM; 140,000 tested, 3.1% active; AID 2417;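 active = readout at or below -70, meaning at least 70% loss of cells showing the perinucleolar compartment, a nuclear body marking cancer cells; inconclusive = readout between -30 and a set limit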
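PC3M cells stably expressing PTB-GFP, 750–1000 cells/well, treated 16 h at 37 °C with compound (23 nl of library stock), in duplicate. After paraformaldehyde fixation and Hoechst stain, imaged at 20x; PNC prevalence scored by image analysis.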
HPGD inh: blocks human HPGD enzyme activity. purified HPGD, NADH fluorescence kinetic, PGE2 substrate. 150,000 tested, 4.3% active. P15428. Potency, µM, most hits filed as inhibitors
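20 nM HPGD preincubated 15 min at room temperature with compound in 50 mM Tris-HCl pH 8, 0.01% Tween 20. Started with 1 mM NAD+ and 30 uM prostaglandin E2; NADH fluorescence (360/450 nm) read 5 times over 30-s intervals, last minus first.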
ALDH1A1 block: blocks purified human ALDH1A1 activity | 220,000 tested, 7.3% active | P00352 | Purified ALDH1A1, NADH fluorescence, propionaldehyde substrate | Potency, µM (series often up to 75.3 µM), hits mostly inhibitors
Target sequence (P00352 whole entry, looked up): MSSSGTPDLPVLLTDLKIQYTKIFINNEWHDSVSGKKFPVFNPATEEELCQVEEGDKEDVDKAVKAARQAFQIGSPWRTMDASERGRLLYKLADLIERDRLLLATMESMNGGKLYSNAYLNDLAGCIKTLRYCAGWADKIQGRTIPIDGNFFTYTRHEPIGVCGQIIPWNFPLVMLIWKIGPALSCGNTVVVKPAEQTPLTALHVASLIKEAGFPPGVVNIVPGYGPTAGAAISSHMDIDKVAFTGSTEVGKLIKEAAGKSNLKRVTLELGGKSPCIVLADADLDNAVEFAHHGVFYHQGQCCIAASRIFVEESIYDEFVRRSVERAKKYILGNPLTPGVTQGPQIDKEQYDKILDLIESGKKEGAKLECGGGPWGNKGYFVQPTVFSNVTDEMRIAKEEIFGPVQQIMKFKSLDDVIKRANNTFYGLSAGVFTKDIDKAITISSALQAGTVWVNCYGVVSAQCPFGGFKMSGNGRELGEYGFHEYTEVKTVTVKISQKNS
Hits are given with their value; – = inactive; ? = inconclusive; · = no result given; ! = a repeat was not active; [ ] = another dose, or the depositor's remark. Sampled rows, rich in hits. Any-hit rate of the full collection: about 11%. Unless noted, calls come from the whole dose curve; as a rule, active = well fitted inhibition curve with a large enough effect (not every such curve was filed as active); inconclusive = small, poorly fitted or top-dose-only effect, or another doubt; inactive = no such curve, though single readings can be large or run the other way.

SMILES | PNC inhibitor | HPGD inh | ALDH1A1 block
Cc1cccc(N2CCN(C(=O)C3CCN(c4nnc(-n5cccc5)s4)CC3)CC2C)c1 (stereo not drawn) | -112.2 | – | –
COc1ccc(S(=O)(=O)N(CC(=O)NC2CC2)C2CCCCC2)cc1Cl | – | – | 8.9µM
CC(C)NC(=O)c1onc(CSc2cccc3ccccc23)c1C(=O)O | – | 22.4µM | ?
O=c1cnc2cnc(Oc3ccccc3)nc2n1Cc1cccs1 | · | – | ?
CCOC(=O)C(Sc1nn(C)c(=S)s1)C(C)=O (stereo not drawn) | ? | – | ?
c1ccc(OCc2nn3c(C4CCCCC4)nnc3s2)cc1 | – | – | ?
O=C(O)c1cc(-c2ccncc2)nc2ccc(S(=O)(=O)N3CCOCC3)cc12 | – | – | –
C=C(C)CNC(=O)CCc1nnc(C2(c3ccc(Cl)cc3)CCC2)o1 | · | · | –
C/C(Cl)=C\Cn1c(O)c(N=NC(N)=S)c2ccccc21 | · | · | 1µM
CCCCSc1nnc([C@@H]2CCCN2C(=O)OC(C)(C)C)o1 | – | · | ?
Cn1c(SCC(=O)c2ccccc2)nnc1-c1ccco1 | – | – | ?
CS(=O)(=O)Nc1cccc(C2=NN(S(C)(=O)=O)C(c3ccc4c(c3)OCO4)C2)c1 (stereo not drawn) | – | – | –
S=C(Nc1ccccc1)N1CCN(C(=S)c2ccccc2)CC1 | · | · | 12.6µM
CCOc1cccc(OCCOc2ccccc2[N+](=O)[O-])c1 | – | – | –
COCCn1c(=O)[nH]c(=O)c2c(C(F)(F)F)cc(-c3cccs3)nc21 | – | ? | ?
Cc1ccc(C)c(N/C(N)=N/c2nc(C)cc(C)n2)c1 | – | – | –
Oc1ccc(NCc2ccccc2OCc2ccccc2F)cc1 | – | – | 18µM
COCCN1C(=S)NC(c2cccc(C(F)(F)F)c2)C(C(=O)N2CCOCC2)=C1C (stereo not drawn) | · | · | –
C=CCn1c(SCc2nc3ccccc3nc2C)nnc1-c1ccoc1C | ? | 25µM | 1.6µM
CCOc1cc(NC(=S)Nc2cccc(OC)c2)c(OCC)cc1NC(=O)C1CC1 | -106.0 | – | –
O=C(Cc1ccccc1)Nc1ccc(N2CCCCC2)cc1 | · | · | –
Cc1cccc(NC(=S)NCC2CCCO2)c1 (stereo not drawn) | – | 14µM | –
CCn1c(C(C)NC(=O)c2cccs2)n[nH]c1=S (stereo not drawn) | – | – | –
CCCCCCCCCCCCCCCCOCC(CO)OC (stereo not drawn) | · | – | –
CC(C)CNC(=O)c1ccccc1NC(=O)/C=C/c1cccc([N+](=O)[O-])c1 | – | – | –
SMILES | PNC inhibitor | HPGD inh | ALDH1A1 block
COc1ccc(Cn2c(=S)[nH]c3ccccc32)cc1 | · | · | –
CC(C)c1ccc(S(=O)(=O)N2CCN(C(=S)NCc3ccco3)CC2)cc1 | – | 28.2µM | –
Cc1ccccc1CSCCC(=O)NCCC1=CCCCC1 | – | 13µM | –
NS(=O)(=O)c1ccc(CCNC(=O)COC(=O)CC(c2ccccc2)c2ccccc2)cc1 | · | · | –
Cc1cc(C)nc(N2CCC(C(=O)NCCc3ccc(Cl)cc3)CC2)n1 | · | · | –
O=[N+]([O-])c1cc(Cl)c2cccnc2c1O | · | · | –
O=C(Nc1cccnc1)c1cccs1 | -100 | – | –
CCOC(=O)CC(NC(=O)c1cc2cc(Cl)cc(Cl)c2oc1=O)c1cccc([N+](=O)[O-])c1 (stereo not drawn) | ? | – | –
CC(C)CN(CCCNC(=O)CC1Oc2ccccc2NC1=O)CC(C)C (stereo not drawn) | – | – | –
CCOC(=O)C1=C(C)NC2=C(C(=O)CCC2)C1c1ccc(N(C)C)cc1 (stereo not drawn) | – | – | 28µM
Cc1ccc(-c2noc(CCC(=O)NCC3CCCO3)n2)cc1 (stereo not drawn) | – | 17.8µM | –
Cc1noc(C)c1C(=O)N1CCC2(CCCN(Cc3nccs3)C2)CC1 | · | – | –
CSc1ccccc1NC(=O)c1ccc([N+](=O)[O-])cc1 | · | · | 14.1µM
NC(C(=O)NC1C(=O)N2C(C(=O)O)=C(Cl)CSC12)c1ccccc1 (stereo not drawn) | · | ? | 16µM
O=C(NC(=S)Nc1ccccc1)c1cc([N+](=O)[O-])ccc1N1CCOCC1 | · | · | –
COC(=O)CCC(=O)Nc1sc2c(c1C#N)CCCC2 | ? | · | 11µM
O=c1cc2c(nn1Cc1ccccc1Cl)-c1ccccc1CC2 | – | – | –
O=C(CSc1ccc(-c2ccncc2)nn1)c1ccc(Cl)cc1 | · | · | –
CC(=O)NCCC(=O)NCc1ccc(F)cc1 | – | – | –
CCCn1c(CN2CCN(C(=O)OCC)CC2)nc2c1c(=O)n(C)c(=O)n2C | · | · | –
Cc1nc(Nc2cccc(C(C)O)c2)c2nnn(Cc3ccc(F)cc3)c2n1 (stereo not drawn) | · | · | –
CC1(C)Cc2nc3sc4c(N(CCO)CCO)ncnc4c3cc2CO1 | – | ? | ?
Nc1ccccc1Nc1cc(-c2cccc(Cl)c2)nn1-c1ccccc1 | – | – | –
O=C(Cc1c(F)cccc1Cl)NCC1CCCO1 (stereo not drawn) | – | – | –
CO[C@]12C[C@@H](COC(=O)c3cncc(Br)c3)CN(C)[C@@H]1Cc1cn(C)c3cccc2c13 | · | – | –
SMILES | PNC inhibitor | HPGD inh | ALDH1A1 block
CCN(CC)c1ncccc1C(=O)NCc1cccs1 | – | – | –
O=C(Nc1ncccn1)c1cc([N+](=O)[O-])cc([N+](=O)[O-])c1 | – | – | –
O=C(Nc1ccc(S(=O)(=O)Nc2nccs2)cc1)c1ccc(S(=O)(=O)N2CCOCC2)cc1 | ? | – | ?
CCCN(CC(=O)Nc1ccccc1C)C(=O)/C=C/c1cccs1 | – | – | ?
O=C(NCCc1cn2ccsc2n1)C1CCCCC1 | – | – | –
Cc1ccc(C2C(/C=C3/SC(=S)NC3=O)=C(c3cccs3)Oc3ccccc32)cc1 (stereo not drawn) | – | – | –
COc1cc(C(=O)OCc2cc3ccccc3[nH]c2=O)cc(OC)c1OC | -100 | – | –
CCOC(=O)CC(NC(=O)c1cc2cccc(OC)c2oc1=O)c1cccc([N+](=O)[O-])c1 (stereo not drawn) | – | ? | 22µM
Cc1cc(C)c(C(=O)O)c(CC(C)(C)C(=O)O)c1 | · | · | –
Cc1nn2cc(-c3ccccc3)nc2[nH]c1=O | ? | · | –
COc1ccc(-n2c(SCC(=O)Nc3cc(C(=O)O)ccc3C)nc3ccccc3c2=O)cc1Cl | · | · | –
Cc1cccc(N2C(=O)CC(N(O)c3ccccc3)C2=O)c1 (stereo not drawn) | – | – | ?
NCCC1([N+](=O)[O-])CCNCC1 | · | – | –[13.5 µM]
O=C(CNC(=O)C(c1ccccc1)c1ccccc1)OCC(=O)c1cccs1 | – | – | ?
O=C(OCC1OC(OC(=O)c2cc(O)c(O)c(OC(=O)c3cc(O)c(O)c(O)c3)c2)[C@@H](OC(=O)c2cc(O)c(O)c(OC(=O)c3cc(O)c(O)c(O)c3)c2)C(OC(=O)c2cc(O)c(O)c(OC(=O)c3cc(O)c(O)c(O)c3)c2)C1OC(=O)c1cc(O)c(O)c(OC(=O)c2cc(O)c(O)c(O)c2)c1)c1cc(O)c(O)c(OC(=O)c2cc(O)c(O)c(O)c2)c1 (stereo partly drawn) | · | 3.16µM | ?
O=Nc1c(O)n(Cc2cccc(Cl)c2)c2ccccc12 | ? | – | ?
CCCn1c2ccccc2c2nnc(SCC(=O)OC)nc21 | ? | · | 14µM
COc1ccc(N2CC(O)=C(c3nc4ccccc4s3)C2=N)c(OC)c1 | – | ? | –

High-throughput results deposited in PubChem by National Center for Advancing Translational Sciences (NCATS).
